This passage reports cell viability results from the supplement of paper PMC10981050.

Values joined by “and” are separate entries in the source; they are usually repeats but may differ in a detail not shown here. Equal entries are not always repeated. Structures can show the parent of a compound that is named as a salt.

Test in all cases: cell viability relative to vehicle control; higher = less cytotoxic
What all share (settings): 10 µM

One experiment deals with K562. Summed up: (§1)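 Four leukaemia lines, as CRISPR-edited mutant clones and isogenic wild-type clones, were tested against Selleck bioactive, kinase and epigenetic probe libraries after removal of identity-inconsistent compounds. Cells were exposed to a single 10 µM dose for 48 h, and CellTiter-Glo luminescence was then read. Viability was calculated relative to the on-plate vehicle control.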

The test system of the next experiment is MARIMO. Summed up: as §1
The test system of another experiment is MOLM14. Summed up: as §1
A further experiment has as its system OCI-AML2. Summed up: as §1

For the compound `COc1cc2oc(-c3ccccc3)cc(=O)c2c(OC)c1OC` [5,6,7-Trimethoxyflavone], the cell viability is 109% and 110% in the experiment on K562 (SRSF2 genotype: SRSF2 P95H/wt); 107% with K562 (SRSF2 genotype: SRSF2 wt/wt); 99.9% in the experiment with MARIMO (SRSF2 genotype: SRSF2 P95H/wt); 96.3% with MARIMO (SRSF2 genotype: SRSF2 wt/wt); 111% with MOLM14 (SRSF2 genotype: SRSF2 P95H/wt); 110% with MOLM14 (SRSF2 genotype: SRSF2 wt/wt). The cell viability with OCI-AML2 (SRSF2 genotype: P95H/wt) was determined as 85.1%; with OCI-AML2 (SRSF2 genotype: wt/wt) it was 87.3%.

Take `Cc1nccn1CC1CCc2c(c3ccccc3n2C)C1=O` (configuration not stated) [Ondansetron hydrochloride (Zofran)]: the cell viability with K562 (SRSF2 genotype: SRSF2 P95H/wt) is 96.1% and 89.4%; in the experiment on K562 (SRSF2 genotype: SRSF2 wt/wt) it was 93.8%; in the experiment with MARIMO (SRSF2 genotype: SRSF2 P95H/wt), 88.4%; with MARIMO (SRSF2 genotype: SRSF2 wt/wt), 95.6%; in the experiment with MOLM14 (SRSF2 genotype: SRSF2 P95H/wt) it was 102%; with MOLM14 (SRSF2 genotype: SRSF2 wt/wt) it was 98.9%. Moreover, the results for the cell viability in the experiment with OCI-AML2 (SRSF2 genotype: P95H/wt) and in the experiment with OCI-AML2 (SRSF2 genotype: wt/wt) were 95.5% and 101%, respectively.

On to `CCOC(=O)[C@@H](N)Cc1ccc(-c2cc(O[C@H](c3ccc(Cl)cc3-n3ccc(C)n3)C(F)(F)F)nc(N)n2)cc1` [LX1606 hippurate], for which the cell viability with K562 (SRSF2 genotype: SRSF2 P95H/wt) is 64.2% and 52.4%; in the experiment on K562 (SRSF2 genotype: SRSF2 wt/wt), 57.2%; in the experiment with MARIMO (SRSF2 genotype: SRSF2 P95H/wt), 68.9%; in the experiment on MARIMO (SRSF2 genotype: SRSF2 wt/wt), 72.7%; in the experiment on MOLM14 (SRSF2 genotype: SRSF2 P95H/wt), 14.2%; in the experiment with MOLM14 (SRSF2 genotype: SRSF2 wt/wt) it was 44.5%. Moreover, the cell viability with OCI-AML2 (SRSF2 genotype: P95H/wt) amounted to 4.73%; with OCI-AML2 (SRSF2 genotype: wt/wt), 12.2%.

Consider `COc1cc2c(cc1OC)[C@@H](Cc1ccc(Oc3cc(C[C@@H]4c5cc(OC)c(OC)cc5CCN4C)ccc3O)cc1)N(C)CC2` [Dauricine], for which the cell viability with K562 (SRSF2 genotype: SRSF2 P95H/wt) was 38% and 41.8%; with K562 (SRSF2 genotype: SRSF2 wt/wt), 18.5%; with MARIMO (SRSF2 genotype: SRSF2 P95H/wt) it was 2.46%; in the experiment with MARIMO (SRSF2 genotype: SRSF2 wt/wt), 15.1%; in the experiment on MOLM14 (SRSF2 genotype: SRSF2 P95H/wt) it was 1.5%; in the experiment with MOLM14 (SRSF2 genotype: SRSF2 wt/wt), 1.07%. Further, the values for the cell viability in the experiment with OCI-AML2 (SRSF2 genotype: P95H/wt) and with OCI-AML2 (SRSF2 genotype: wt/wt) were 5.34% and 4.94%, respectively.

Turning to `O=C(O)c1cc(C(=O)O)c(C(=O)N(Cc2cccc(Oc3ccccc3)c2)[C@H]2CCCc3ccccc32)cc1C(=O)O`, the cell viability was 119% and 108% with K562 (SRSF2 genotype: SRSF2 P95H/wt); 113% in the experiment on K562 (SRSF2 genotype: SRSF2 wt/wt); 102% with MARIMO (SRSF2 genotype: SRSF2 P95H/wt); 103% in the experiment with MARIMO (SRSF2 genotype: SRSF2 wt/wt); 105% in the experiment with MOLM14 (SRSF2 genotype: SRSF2 P95H/wt); 101% with MOLM14 (SRSF2 genotype: SRSF2 wt/wt). For the same compound, the cell viability in the experiment with OCI-AML2 (SRSF2 genotype: P95H/wt) stood at 106%; in the experiment on OCI-AML2 (SRSF2 genotype: wt/wt), 105%.

On to `CCOc1nc2cccc(C(=O)O)c2n1Cc1ccc(-c2ccccc2-c2noc(=O)[nH]2)cc1` [Azilsartan (TAK-536)], for which the cell viability in the experiment on K562 (SRSF2 genotype: SRSF2 P95H/wt) was 106% and 104%; in the experiment with K562 (SRSF2 genotype: SRSF2 wt/wt), 97.9%; in the experiment with MARIMO (SRSF2 genotype: SRSF2 P95H/wt), 93.5%; with MARIMO (SRSF2 genotype: SRSF2 wt/wt), 103%; in the experiment with MOLM14 (SRSF2 genotype: SRSF2 P95H/wt), 99.2%; in the experiment with MOLM14 (SRSF2 genotype: SRSF2 wt/wt), 103%. Further, the cell viability with OCI-AML2 (SRSF2 genotype: P95H/wt) and with OCI-AML2 (SRSF2 genotype: wt/wt) was 101% in each case.

Turning to `Cc1ccc(-n2[nH]c(C)c(N=Nc3cccc(-c4cccc(C(=O)O)c4)c3O)c2=O)cc1C` [Eltrombopag olamine], the cell viability in the experiment on K562 (SRSF2 genotype: SRSF2 P95H/wt) is 76% and 80.3%; in the experiment with K562 (SRSF2 genotype: SRSF2 wt/wt) it was 69.3%; in the experiment on MARIMO (SRSF2 genotype: SRSF2 P95H/wt), 54.9%; in the experiment on MARIMO (SRSF2 genotype: SRSF2 wt/wt), 69%; in the experiment with MOLM14 (SRSF2 genotype: SRSF2 P95H/wt), 75.4%; with MOLM14 (SRSF2 genotype: SRSF2 wt/wt), 68.5%. Besides, the cell viability was 66.3% in the experiment with OCI-AML2 (SRSF2 genotype: P95H/wt) and 60.3% in the experiment with OCI-AML2 (SRSF2 genotype: wt/wt).

Regarding `CC(C)CCCC(C)C1CCC2C3CCC4CC(O)CCC4(C)C3CCC12C` (configuration not stated) [Dihydrocholesterol], the cell viability in the experiment with K562 (SRSF2 genotype: SRSF2 P95H/wt) was 93% and 100%; with K562 (SRSF2 genotype: SRSF2 wt/wt) it was 92.6%; in the experiment with MARIMO (SRSF2 genotype: SRSF2 P95H/wt), 95.2%; in the experiment on MARIMO (SRSF2 genotype: SRSF2 wt/wt), 97.3%; in the experiment on MOLM14 (SRSF2 genotype: SRSF2 P95H/wt) it was 90.2%; in the experiment with MOLM14 (SRSF2 genotype: SRSF2 wt/wt), 97.6%. For the same compound, the cell viability stood at 98.3% in the experiment with OCI-AML2 (SRSF2 genotype: P95H/wt) and 97.6% with OCI-AML2 (SRSF2 genotype: wt/wt).

Take `CCOC(=O)C1=C(C)NC(C)=C(C(=O)OCC)C1` [Diludine]: the cell viability with K562 (SRSF2 genotype: SRSF2 P95H/wt) is 99.6% and 92.2%; in the experiment on K562 (SRSF2 genotype: SRSF2 wt/wt) it was 104%; in the experiment on MARIMO (SRSF2 genotype: SRSF2 P95H/wt) it was 94.3%; in the experiment on MARIMO (SRSF2 genotype: SRSF2 wt/wt) it was 99.7%; in the experiment with MOLM14 (SRSF2 genotype: SRSF2 P95H/wt), 104%; in the experiment with MOLM14 (SRSF2 genotype: SRSF2 wt/wt) it was 99.3%. The cell viability in the experiment on OCI-AML2 (SRSF2 genotype: P95H/wt) was determined as 99.3%; in the experiment on OCI-AML2 (SRSF2 genotype: wt/wt), 93.9%.
